About 79,000 compounds went through this panel and 15% of them were active in at least one assay; those are over-represented in the sample as a whole. The source made the active and inactive calls. No stated cut-off is given here; in the data, active means growth inhibition above about 70%; inactive means the rest.
Assays:
[1] = NCI Yeast Anticancer Drug Screen. Data for the rad50EPP+ strain (AID 151);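 further: 0% = growth of vehicle-treated control cultures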; details: S. cerevisiae rad50 mutant strain, stronger effect = higher value
Method in brief: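 Compounds were applied to the rad50EPP+ yeast strain, which bears a defined DNA repair alteration, and growth inhibition was determined relative to vehicle-treated cultures.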

[2] = NCI Yeast Anticancer Drug Screen. Data for the mgt1 strain (AID 153); details: S. cerevisiae mgt1 mutant growth inhibition, stronger effect = higher value
Method in brief: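 Strain: mgt1 yeast, one of a set carrying defined DNA damage repair or cell cycle control alterations. Compound-treated growth compared with vehicle.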

[3] = NCI Yeast Anticancer Drug Screen. Data for the rad50 strain (AID 155);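 further: 0% = growth of vehicle-only cultures of the same strain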; details: S. cerevisiae rad50 strain growth inhibition, stronger effect = higher value
Method in brief: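 Inhibition values express reduced yeast growth in compound-treated cultures relative to vehicle-treated controls.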

[4] = NCI Yeast Anticancer Drug Screen. Data for the mec2-1 strain (AID 157); details: S. cerevisiae mec2-1 strain, stronger effect = higher value
Method in brief: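 Strain: mec2-1 (DNA repair/cell cycle alteration). Compound exposure, then growth measured; inhibition expressed relative to vehicle.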

[5] = NCI Yeast Anticancer Drug Screen. Data for the rad14 strain (AID 159);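 further: 0% = growth of vehicle-treated control cultures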; details: S. cerevisiae rad14 strain growth inhibition, stronger effect = higher value
Method in brief: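 A mutant yeast strain defective in DNA damage repair is treated with compound; inhibition of its growth is scored against untreated, vehicle-exposed cultures.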

[6] = NCI Yeast Anticancer Drug Screen. Data for the sgs1 mgt1 strain (AID 161);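 further: 0% = growth of cultures given vehicle only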; details: S. cerevisiae sgs1 mgt1 strain, stronger effect = higher value
Method in brief: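 Read-out: growth inhibition vs vehicle controls. Cells: mutant yeast strain deficient in DNA damage repair.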

[7] = NCI Yeast Anticancer Drug Screen. Data for the CLN2oe strain (AID 163);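 further: 0% = growth of vehicle-only control cultures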; details: S. cerevisiae CLN2oe strain, stronger effect = higher value
Method in brief: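 Growth of a genetically modified yeast strain is measured after compound exposure and compared with cultures given vehicle alone.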

[8] = NCI Yeast Anticancer Drug Screen. Data for the cln2 rad14 strain (AID 165);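 further: 0% = growth equal to vehicle treated cultures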; details: S. cerevisiae cln2 rad14 strain, stronger effect = higher value
Method in brief: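 Compounds are applied to the cln2 rad14 yeast strain, and growth is then compared with that of vehicle-treated cultures to give inhibition.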

[9] = NCI Yeast Anticancer Drug Screen. Data for the bub3 strain (AID 167); details: S. cerevisiae bub3 mutant strain, stronger effect = higher value
Method in brief: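 Steps: expose the mutant yeast strain to compound; grow alongside vehicle-treated cultures; measure growth; express inhibition against the vehicle cultures.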

[10] = NCI Yeast Anticancer Drug Screen. Data for the wt2 strain (AID 169);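 further: 0% = growth of vehicle-treated yeast cultures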; details: S. cerevisiae wt2 strain growth inhibition, stronger effect = higher value
Method in brief: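 This strain belongs to a panel of yeast strains with defined genetic alterations in DNA damage repair or cell cycle control. Compounds are applied, and growth inhibition is measured against vehicle-treated cultures.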

[11] = NCI Yeast Anticancer Drug Screen. Data for the mlh1 strain (AID 171);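 further: 0% = growth of vehicle-treated control cultures of the same strain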; details: S. cerevisiae mlh1 strain growth inhibition, stronger effect = higher value
Method in brief: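 Growth of the mutant yeast strain after compound exposure, expressed as inhibition relative to vehicle-only controls.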

[12] = NCI Yeast Anticancer Drug Screen. Data for the sgs1 strain (AID 173);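 further: 0% = growth of vehicle-only control cultures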; details: S. cerevisiae sgs1 mutant, stronger effect = higher value
Method in brief: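 Growth of a yeast strain bearing a defined genetic alteration is measured after compound treatment. Inhibition is expressed relative to vehicle-only controls.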

[13] = NCI Yeast Anticancer Drug Screen. Data for the mlh1 rad18 strain (AID 175); details: S. cerevisiae mlh1 rad18 strain growth inhibition, stronger effect = higher value
Method in brief: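 Read-out is yeast growth inhibition, calculated against vehicle-only controls. The compound was applied to a strain engineered with DNA damage repair alterations.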

[14] = NCI Yeast Anticancer Drug Screen. Data for the rad18 strain (AID 177); details: S. cerevisiae rad18 mutant growth inhibition, stronger effect = higher value
Method in brief: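 Growth of the mutant yeast strain after compound exposure, normalised to vehicle-only cultures.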

[15] = NCI Yeast Anticancer Drug Screen. Data for the wt1 strain (AID 149);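 further: 0% = growth of vehicle-treated wt1 cultures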; details: S. cerevisiae wt1 strain (SPY 50644) growth inhibition, stronger effect = higher value
Method in brief: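 Compounds are added to wt1 yeast cultures. Growth is then measured. Inhibition is expressed relative to vehicle-treated controls.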

[16] = at 5.0 µM (retest, dose inferred, filed as 0.5)
[17] = at 50.0 µM (retest, dose inferred, filed as 5.0)

Measured: growth inhibition

CS(=O)(=O)O.[Ag]
inactive: [2]; at 1.2 µM 65% | [4]; at 1.2 µM 67% | [5]; at 1.2 µM 59% | [6]; [16] -25% | [7]; at 1.2 µM 62% | [8]; [16] 55% | [9]; [16] 4% | [10]; at 1.2 µM 27% | [13]; at 50.0 µM 43.8%
active: [1]; at 1.2 µM 92% | [1]; at 3.7 µM 99% | [1]; at 11.0 µM 100% | [1]; at 33.0 µM 99% | [1]; at 100.0 µM 98% | [2]; at 3.7 µM 99% | [2]; at 11.0 µM 99% | [2]; at 33.0 µM 99% | [2]; at 100.0 µM 98% | [3]; at 1.2 µM 71% | [3]; at 3.7 µM 99% | [3]; [16] 100% | [3]; at 11.0 µM 99% | [3]; at 33.0 µM 99% | [3]; [17] 100% | [3]; at 50.0 µM 91.5% | [3]; at 100.0 µM 98% | [4]; at 3.7 µM 99% | [4]; [16] 100% | [4]; at 11.0 µM 100% | [4]; at 33.0 µM 99% | [4]; [17] 98% | [4]; at 50.0 µM 92.5% | [4]; at 100.0 µM 98% | [5]; at 3.7 µM 99% | [5]; at 11.0 µM 98% | [5]; at 33.0 µM 98% | [5]; at 100.0 µM 97% | [6]; [17] 99% | [6]; at 50.0 µM 93.5% | [7]; at 3.7 µM 99% | [7]; at 11.0 µM 98% | [7]; at 33.0 µM 99% | [7]; at 100.0 µM 98% | [8]; [17] 98% | [8]; at 50.0 µM 92.2% | [9]; at 1.2 µM 80% | [9]; at 3.7 µM 98% | [9]; at 11.0 µM 99% | [9]; at 33.0 µM 96% | [9]; [17] 98% | [9]; at 50.0 µM 92% | [9]; at 100.0 µM 97% | [10]; at 3.7 µM 99% | [10]; at 11.0 µM 98% | [10]; at 33.0 µM 99% | [10]; at 100.0 µM 98% | [11]; at 1.2 µM 89% | [11]; at 3.7 µM 100% | [11]; at 11.0 µM 99% | [11]; at 33.0 µM 99% | [11]; at 100.0 µM 98% | [12]; at 1.2 µM 89% | [12]; at 3.7 µM 100% | [12]; at 11.0 µM 100% | [12]; at 33.0 µM 100% | [12]; at 100.0 µM 98% | [13]; [16] 100% | [13]; [17] 100% | [14]; at 1.2 µM 76% | [14]; at 3.7 µM 100% | [14]; at 11.0 µM 99% | [14]; at 33.0 µM 99% | [14]; at 100.0 µM 98%

O=C1C(=C2CCCC2)CCC1CN1CCCCC1 (centres undefined)
active: [15]; at 100.0 µM 89% | [1]; at 33.0 µM 80% | [1]; at 100.0 µM 94% | [2]; at 100.0 µM 95% | [3]; at 50.0 µM 76.3% | [3]; at 100.0 µM 95% | [4]; at 33.0 µM 70% | [4]; at 100.0 µM 96% | [5]; at 100.0 µM 94% | [7]; at 100.0 µM 91% | [9]; at 33.0 µM 81% | [9]; [17] 80% | [9]; at 100.0 µM 97% | [10]; at 100.0 µM 93% | [11]; at 33.0 µM 84% | [11]; at 100.0 µM 97% | [12]; at 33.0 µM 87% | [12]; at 100.0 µM 97% | [13]; [17] 83% | [14]; at 33.0 µM 81% | [14]; at 100.0 µM 94%
inactive: [15]; at 1.2 µM 6% | [15]; at 3.7 µM 12% | [15]; at 11.0 µM 27% | [15]; at 33.0 µM 30% | [1]; at 1.2 µM 28% | [1]; at 3.7 µM 36% | [1]; at 11.0 µM 48% | [2]; at 1.2 µM -10% | [2]; at 3.7 µM 5% | [2]; at 11.0 µM 13% | [2]; at 33.0 µM 54% | [3]; at 1.2 µM 2% | [3]; at 3.7 µM 8% | [3]; [16] -3% | [3]; at 11.0 µM 9% | [3]; at 33.0 µM 60% | [3]; [17] 57% | [4]; at 1.2 µM -7% | [4]; at 3.7 µM -12% | [4]; [16] 6% | [4]; at 11.0 µM 9% | [4]; [17] 60% | [4]; at 50.0 µM 68.7% | [5]; at 1.2 µM 10% | [5]; at 3.7 µM 10% | [5]; at 11.0 µM 29% | [5]; at 33.0 µM 57% | [6]; [16] 9% | [6]; [17] 57% | [6]; at 50.0 µM 58.9% | [7]; at 1.2 µM -16% | [7]; at 3.7 µM 11% | [7]; at 11.0 µM -1% | [7]; at 33.0 µM 40% | [8]; [16] 4% | [8]; [17] 14% | [8]; at 50.0 µM 43.5% | [9]; at 1.2 µM 8% | [9]; at 3.7 µM 10% | [9]; [16] -21% | [9]; at 11.0 µM 18% | [9]; at 50.0 µM 55.6% | [10]; at 1.2 µM -17% | [10]; at 3.7 µM 2% | [10]; at 11.0 µM 11% | [10]; at 33.0 µM 68% | [11]; at 1.2 µM 0% | [11]; at 3.7 µM 0% | [11]; at 11.0 µM 13% | [12]; at 1.2 µM 34% | [12]; at 3.7 µM 30% | [12]; at 11.0 µM 63% | [13]; [16] -29% | [13]; at 50.0 µM 63.5% | [14]; at 1.2 µM 8% | [14]; at 3.7 µM 6% | [14]; at 11.0 µM 27%

CC(C)(CN1CCCCC1)C(=O)/C=C/c1c(Cl)cccc1Cl
active: [15]; at 33.0 µM 93% | [15]; at 100.0 µM 97% | [2]; at 11.0 µM 81% | [2]; at 33.0 µM 98% | [2]; at 100.0 µM 99% | [3]; at 33.0 µM 97% | [3]; [17] 99% | [3]; at 50.0 µM 75.8% | [3]; at 100.0 µM 97% | [4]; at 33.0 µM 94% | [4]; [17] 97% | [4]; at 50.0 µM 83.9% | [4]; at 100.0 µM 97% | [5]; at 11.0 µM 92% | [5]; at 33.0 µM 99% | [5]; at 100.0 µM 99% | [6]; [17] 98% | [6]; at 50.0 µM 86.9% | [7]; at 11.0 µM 79% | [7]; at 33.0 µM 93% | [7]; at 100.0 µM 98% | [8]; [17] 99% | [8]; at 50.0 µM 86.4% | [9]; at 11.0 µM 91% | [9]; at 33.0 µM 98% | [9]; [17] 99% | [9]; at 50.0 µM 88.8% | [9]; at 100.0 µM 98% | [10]; at 11.0 µM 71% | [10]; at 33.0 µM 98% | [10]; at 100.0 µM 98% | [11]; at 33.0 µM 90% | [11]; at 100.0 µM 97% | [12]; at 11.0 µM 73% | [12]; at 33.0 µM 98% | [12]; at 100.0 µM 98% | [13]; [17] 98% | [13]; at 50.0 µM 87.7% | [14]; at 11.0 µM 89% | [14]; at 33.0 µM 98% | [14]; at 100.0 µM 98%
inactive: [15]; at 1.2 µM 10% | [15]; at 3.7 µM 15% | [15]; at 11.0 µM 32% | [1]; at 1.2 µM -2% | [1]; at 3.7 µM 0% | [1]; at 11.0 µM 22% | [1]; at 33.0 µM 50% | [1]; at 100.0 µM 47% | [2]; at 1.2 µM 10% | [2]; at 3.7 µM 37% | [3]; at 1.2 µM 11% | [3]; at 3.7 µM 29% | [3]; [16] 2% | [3]; at 11.0 µM 67% | [4]; at 1.2 µM 16% | [4]; at 3.7 µM 20% | [4]; [16] 14% | [4]; at 11.0 µM 51% | [5]; at 1.2 µM 44% | [5]; at 3.7 µM 54% | [6]; [16] 21% | [7]; at 1.2 µM 30% | [7]; at 3.7 µM 54% | [8]; [16] 55% | [9]; at 1.2 µM 27% | [9]; at 3.7 µM 49% | [9]; [16] 9% | [10]; at 1.2 µM 19% | [10]; at 3.7 µM 28% | [11]; at 1.2 µM 1% | [11]; at 3.7 µM 14% | [11]; at 11.0 µM 38% | [12]; at 1.2 µM 0% | [12]; at 3.7 µM 38% | [13]; [16] 30% | [14]; at 1.2 µM 31% | [14]; at 3.7 µM 57%
